In PubChem BioAssay (NCATS):
Results filed as inconclusive are left out. Values without a mark were called inactive. Calls follow the shape of the dose curve; as a rule, active = well fitted activation curve with a large enough effect; inconclusive = small, poorly fitted or top-dose-only effect; inactive = no such curve, though single readings can be large or run the other way.

Biological target: Cellular tumor antigen p53 (Homo sapiens) (UniProt P04637)
Test: Primary qHTS for small molecule compounds that upregulate eGFP-tagged delta133p53alpha (in N-terminal) cells. (AID 2060322);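 also: series mostly up to about 56 µM; 0% = DMSO vehicle and 100% = reference activator; nearly all actives have a fitted effect of over 75% in size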
Conditions: NCI-H358 eGFP-delta133p53alpha fluorescence, 24 h; activation: stronger effect = higher value
Method in brief: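 NCI-H358 cells pre-induced 24 h with 10 ng/ml doxycycline for eGFP-delta133p53alpha, plated dox-free and exposed 24 h at 37C to titrated compounds. Fixed, Hoechst-stained; gated GFP peak intensity by laser scanning cytometry, normalized to DMSO (0%) and 57.5 uM 5-azacytidine (100%).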

Chain of Cellular tumor antigen p53 (Homo sapiens) (P04637 whole entry, looked up): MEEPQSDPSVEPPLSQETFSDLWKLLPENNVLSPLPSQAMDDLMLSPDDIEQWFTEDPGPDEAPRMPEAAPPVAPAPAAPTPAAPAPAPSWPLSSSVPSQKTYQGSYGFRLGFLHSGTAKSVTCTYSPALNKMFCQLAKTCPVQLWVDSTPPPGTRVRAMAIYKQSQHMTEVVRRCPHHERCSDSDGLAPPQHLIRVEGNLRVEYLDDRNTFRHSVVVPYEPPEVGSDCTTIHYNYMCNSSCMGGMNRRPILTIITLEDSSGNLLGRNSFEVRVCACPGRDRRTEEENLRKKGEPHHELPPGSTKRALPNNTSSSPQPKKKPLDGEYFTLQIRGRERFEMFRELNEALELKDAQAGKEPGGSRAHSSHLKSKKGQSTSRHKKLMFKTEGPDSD

`COC(=O)c1cc(S(N)(=O)=O)ccc1OC` was tested. Which activation did it give?
The activation was -3.95%.

`CC(C)N(CCCNC(=O)Nc1ccc(C(C)(C)C)cc1)C[C@H]1O[C@@H](n2cc(Br)c3c(N)ncnc32)[C@H](O)[C@H]1O` was tested. Which activation did it give?
The activation was -20.1%.

`COc1cc(C(=S)N2CCOCC2)ccc1O` was tested. Which activation did it give?
Its activation is -10.7%.

How did the activation turn out when `CN/C(=C\[N+](=O)[O-])NCCSCc1csc(CN(C)C)n1` was run?
The activation was -0.837%.

For `N#CC1(c2ccc(F)cc2)CCC(=O)CC1`, which activation is on record?
The activation was -18.6%.

With `CCCCC1(COC(=O)CCC(=O)O)C(=O)N(c2ccccc2)N(c2ccccc2)C1=O` as the compound, how does the activation read?
Its activation is -7.34%.

For `Cc1ccc(C(C)C)c(O)c1`, which activation is on record?
Its activation is -8.47%.

How did the activation turn out when `CCOc1cc(NC(C)=O)ccc1C(=O)OC` was run?
Its activation is -3.95%.

With `CN(CCCN1c2ccccc2CCc2ccccc21)CC(=O)c1ccc(Cl)cc1` as the compound, how does the activation read?
The activation was -1.69%.

For `CC(C)(C)c1cc(C=O)cc(C(C)(C)C)c1O`, which activation is on record?
The activation was -16.4%.

For `C[C@H]1C[C@H]2[C@@H]3CCC4=CC(=O)C=C[C@]4(C)[C@@]3(Cl)[C@@H](O)C[C@]2(C)[C@@]1(O)C(=O)CO`, which activation is on record?
Its activation is -4.18%.

Which activation does the source give for `CC(COc1ccccc1)NN` (stereo not given) here?
The activation was 6.69%.

For `COc1ccc(C(=O)NCc2ccc(OCCN(C)C)cc2)cc1OC`, which activation is on record?
Its activation is -28.8%.

With `O=C(O)c1c(O)c(-c2ccccc2)nc2ccccc12` as the compound, how does the activation read?
The activation was 22%.

`O=C(CCCCCCSc1ccc2ccccc2c1)NO` was tested. Which activation did it give?
Its activation is 0%.

Which activation does the source give for `CCCCCN=C(N)NN=Cc1c[nH]c2ccc(OC)cc12` here?
The activation was 31%.

`COc1ccc2c3c1OC1C[C@@H](O)C=C[C@@]31CCN(C)C2` (stereo not given in full) was tested. Which activation did it give?
The activation was 8.8%.

With `CN(C)c1cc(NC(=O)CNC(C)(C)C)c(O)c2c1C[C@@H]1C[C@H]3[C@H](N(C)C)C(=O)C(C(N)=O)=C(O)[C@@]3(O)C(=O)C1=C2O` as the compound, how does the activation read?
Its activation is -7.92%.

`CCCCCCCCCCOc1cc2c(=O)c(C(=O)OCC)c[nH]c2cc1OCC` was tested. Which activation did it give?
The activation was -12.6%.

With `C[N+]1(C)CCC(OC(=O)C(O)(c2ccccc2)C2CCCC2)C1` (stereo not given) as the compound, how does the activation read?
Its activation is 7.34%.

With `C[C@]12CCC(=O)C=C1C=C[C@@H]1[C@@H]2CC[C@@]2(C)[C@H]1CC[C@@]21CCC(=O)O1` as the compound, how does the activation read?
The activation was -33.3%.

With `C[C@@H](O)[C@H](N)C(=O)O` as the compound, how does the activation read?
The activation was -18.4%.

With `O=C(O)c1ccc(S(=O)(=O)N(Cl)Cl)cc1` as the compound, how does the activation read?
The activation was 20.9%.

How did the activation turn out when `O=c1cc(CO)occ1O` was run?
Its activation is -9.6%.

For `N#Cc1ccc(-c2csc(NN=C3CCCC3)n2)cc1`, which activation is on record?
Its activation is -8.94%.
